# HT1080NT lethal: kills 2HG-producing HT-1080-NT fibrosarcoma cells. HT-1080-NT fibrosarcoma viability, CellTiter-Glo ATP luminescence, 48 h. Potency, µM (top dose mostly 46.1 µM), without a hit: at the top dose activity, negative = less viability, most hits filed as cytotoxic. 360,000 compounds, 1.6% hits;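 note: NT is the 2HG producing partner of a matched IDH1 knockdown line; 0% = DMSO-treated cells and -100% = media-only wells without cells; nearly all actives have a fitted effect of over 55% in size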
#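 Viability by CellTiter-Glo luminescence after 48 h compound exposure at 37C of HT-1080-NT cells (750/well, RPMI, 5% FBS). % activity scaled between DMSO wells and medium-only wells, then curve-fitted and categorized by curve class.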
# HT1080 IDH1KD tx: toxicity to HT-1080 IDH1 knockdown cells (counter line); HT-1080 IDH1 knockdown viability, ATP luminescence, 48 h; Potency, µM (series often up to 46.1 µM), inactives show at the highest dose activity, negative = toxicity, most hits filed as cytotoxic; 360,000 compounds, 2% hits; AID 686971;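 note: 0% = DMSO wells and -100% = cell-free medium wells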
#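 CellTiter-Glo luminescence after 48 h compound exposure at 37 degrees C of IDH1-knockdown HT-1080 cells in 5% FBS RPMI. %Activity scaled between DMSO wells and cell-free media wells, with curves fitted and assigned curve classes.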
# DT40 TDP1 no CPT: qHTS for Inhibitors of human tyrosyl-DNA phosphodiesterase 1 (TDP1): qHTS in cells in absence of CPT | DT40 Tdp1-/- hTDP1 cells, no CPT, ATP luminescence, 48 h | Potency, µM (titrated, usually from 46.2 µM), for the others: at the highest dose activity change, negative = growth inhibition, actives largely listed as inhibitors | 420,000 compounds, 15% hits | AID 686978, 2013; note: % is set by controls: 0 for no effect and ±100 for the full control effect; nearly all actives have a fitted effect of over 55% in size
#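 Camptothecin absent (DMSO only). Human TDP1-complemented DT40 knockout cells, 400 cells/well, 37 °C for minimum 48 hr; ATP measured via CellTiter-Glo, 30 min dark incubation, luminescence.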
# TGFb SMAD3 inh: TGF-b pathway inhibition; HepG2 CAGA-GFP TGF-b/SMAD3 reporter, GFP fluorescence, 18 h; TGF-beta stimulated, 500 pg/mL final; Potency, µM (titrated, usually from 46.1 µM), for the others: top-dose activity, negative = inhibition, usual class: inhibitors; 410,000 compounds, 1.2% hits; AID 588855; note: % is set by controls: 0 for no effect and ±100 for the full control effect; nearly all actives have a fitted effect of over 65% in size
#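 Smad-responsive CAGA-GFP expression was quantified in HEPG2 cells exposed to compounds and 500 pg/mL final TGF-beta for 18 h at 37 degrees C; unstimulated wells defined full inhibition.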
# DT40 TDP1 CPT: DT40-hTDP1 cell growth loss with CPT | AID 686979 | 420,000 compounds, 12% hits | chicken DT40 Tdp1-/-;hTDP1 cells + 20 nM CPT, ATP luminescence, 48 h | Potency, µM (highest dose often 46.2 µM), inactives show top-dose activity change, negative = growth inhibition, usual class: inhibitors; note: % is set by controls: 0 for no effect and ±100 for the full control effect; nearly all actives have a fitted effect of over 55% in size
#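 Chicken DT40 Tdp1-/- cells complemented with human TDP1, 400 cells/well, exposed to compounds plus 20 nM camptothecin for at least 48 h at 37 C; viability read as ATP content by CellTiter-Glo luminescence.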
# HepG2 tox: HepG2 cytotoxicity, counter-screen for TGF-b inhibitors. 410,000 compounds, 0.76% hits. HepG2 CAGA-GFP viability, ATP luminescence, 18 h. Potency, µM (series often up to 46.1 µM), for inactives: at the top dose activity change, negative = cytotoxicity, most hits filed as cytotoxic
#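 CellTiter-Glo luminescence gave cytotoxicity after 18 hours at 37 degrees C. The cells were HepG2 CAGA-GFP in 1% FBS DMEM, stimulated with 500 pg/mL TGF-beta after compound addition. %Activity was normalised to no-cell wells (complete cell-killing) and DMSO (no toxicity), and curves were fitted and classified.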
# * = called active by the depositor; ? = inconclusive; / = no result shown; [ ] = dose if it differs, or a comment. Compounds with a hit are over-represented: about 17% of the library has one in this group of screens. Calls come from the whole dose curve; as a rule, active = well fitted curve in the direction sought with a large enough effect; inconclusive = small, poorly fitted or top-dose-only effect, or another doubt; inactive = no such curve, though single readings can be large; an effect the other way counts as inactive or inconclusive. Potency is the fitted concentration of half-maximal effect.
SMILES,HT1080NT lethal,HT1080 IDH1KD tx,DT40 TDP1 no CPT,TGFb SMAD3 inh,DT40 TDP1 CPT,HepG2 tox
CC(C)(C)C1CCC(=NNC(=O)C(=O)NC2CCCCC2)CC1 (stereo not drawn),0%,-3%,?,5%,-23%,1%
C=C(C)Cn1c(N2CCN(c3ccc(OC)cc3)CC2)nc2c1c(=O)n(C)c(=O)n2C,-16%,-17%,13µM*,-21%,16µM*,7%
COc1cc(OC)c2c(c1C(CCN1CCCC(C)C1)c1ccc(N(C)C)cc1)OC(=O)CC2c1ccc(N(C)C)cc1 (stereo not drawn),/,/,/,-9%,/,-20%
COc1ccc(N(C)C(=O)c2nn(-c3ccc(C)cc3)c(=O)n(C)c2=O)c(OC)c1,/,/,-9%,-7%,0%,-1%
COc1ccc(N/C=C\C(=O)c2ccc3c(c2)OCO3)cc1OC,-8%,-30%,-7%,-21%,-6%,-6%
Cc1ccc(-c2nnc(SCC(=O)N/N=C/c3ccc(C)s3)n2-c2ccc(C)cc2)cc1,-27%,-25%,29µM*,?,?,-19%
CCOC(=O)c1c(NC(=O)CN2C(=O)NC3(CCCCCC3)C2=O)sc(C)c1-c1ccc(C)cc1,-25%,?,16µM*,-25%,23µM*,2%
CCC(=O)NC(c1ccco1)c1cc(Cl)c2ccccc2c1O (stereo not drawn),/,/,/,?,/,-23%
COC(=O)c1cccc(NC(=O)CCCOc2cccc(C)c2)c1,-6%,-3%,3%,-4%,9%,-3%
CC1(C)CC(=O)c2cc(C(=O)Nc3cccc4ccccc34)c(=O)[nH]c2C1,/,/,16µM*,-15%,?,-33%
COc1cccc(N2CCN(c3ncnc4c3nc3n4CCCCC3)CC2)c1,/,/,10µM*,?,16µM*,-32%
Cc1cc2nc(-c3ccc(NC(=O)c4ccccc4F)cc3)oc2cc1C,/,/,8.2µM*,-3%,?,-11%
CC(C)CN(C)c1ccc(/C=C2\C=Cc3ccccc32)cc1,/,/,2.5µM*,-18%,2.8µM*,-46%
O=C(N/N=C/c1ccccc1)C(=O)N/N=C/c1ccccc1,14%,11%,8%,4%,-6%,9%
CCn1c(=O)c(C(=O)Nc2ccccc2C)c(O)c2ccccc21,4%,-29%,23µM*,18%,?,0%
COc1ccc2oc(-c3ccc(C)c(NC(=O)COc4cc(C)cc(C)c4)c3)nc2c1,/,/,5.2µM*,-2%,7.3µM*,-6%
N#Cc1ccc(Oc2c(Cl)cncc2Cl)cc1,-12%,-6%,-12%,0%,?,-13%
O=C(CN1CCOc2ccccc21)N1CCCC1,2%,-2%,5%,16%,-6%,-28%
O=C(NCCC1=CCCCC1)c1ccc(Cl)c(S(=O)(=O)N2CCCCC2)c1,-11%,?,23µM*,?,16µM*,-22%
CCCCN1CCNC[C@H]1Cc1ccc(O)cc1,-17%,-6%,-12%,-6%,-19%,2%
O=C(COC(=O)/C=C/c1ccc(C(F)(F)F)cc1)Nc1ccc2[nH]c(=O)[nH]c2c1,-13%,-2%,-13%,-4%,-26%,3.5µM*
COc1ccc(C(=O)Nc2ccc(C(=O)OCC(=O)c3ccccc3)cc2)cc1,4%,-15%,-20%,-3%,-20%,-2%
COc1ccc2[nH]c(C(=O)O)c(CCNC(=O)/C=C/c3ccc(O)c(OC)c3)c2c1,24%,10%,10%,0%,-14%,0%
CS(=O)(=O)c1ccc(-c2cccc3c2OC(CNC(=O)c2cc(C4CC4)[nH]n2)C3)cc1 (stereo not drawn),/,/,?,/,-9%[9.04 µM],/
COc1ccc(C(=O)N(C)Cc2ccc(C)o2)cc1OC1CCN(C(C)=O)CC1,17%,0%,17%,0%,?,2%
SMILES,HT1080NT lethal,HT1080 IDH1KD tx,DT40 TDP1 no CPT,TGFb SMAD3 inh,DT40 TDP1 CPT,HepG2 tox
CCCn1cc(SCC(=O)NCc2ccco2)c2ccccc21,6%,-27%,-11%,-8%,-8%,-36%
COc1ccc(-n2c(SCC(=O)Nc3cc(C)on3)nc3c(c2=O)SC(C)C3)cc1 (stereo not drawn),-1%,-7%,?,-3%,-2%,-12%
Cc1nc(-c2ccccn2)nc(N(C)c2ccccc2)c1Cl,-7%,0%,2.6µM*,?,2.6µM*,-42%
COc1cccc(N(C(=O)CCl)C(C(=O)NCCc2ccccc2)c2cccs2)c1 (stereo not drawn),1.6µM*,1.3µM*,4.6µM*,13µM*,4.1µM*,-106%
COc1ccc(-c2cc3c(=O)n(CC(=O)N4CCN(C)CC4)ncn3n2)cc1,0%,1%,-27%,-8%,21µM*,-3%
COC(=O)c1ccc(NC(=O)c2cc(-c3ccncc3)nc3ccccc23)cc1,?,?,?,-9%,?,-19%
CCCn1ccc2c(OCC(=O)Nc3ccc(OC)c(OC)c3)cccc2c1=O,/,/,7.3µM*,-26%,13µM*,-18%
COc1cccc(C(=O)NCc2ccco2)c1OC,3%,9%,1%,13%,2%,20%
O=C(Cn1cc(S(=O)(=O)N2CCN(c3ccccc3F)CC2)c2ccccc2c1=O)Nc1ccc(F)cc1Cl,/,/,-12%,-19%,-1%,-9%
CCN(CC)C(=O)COc1ccc2oc(C)c(C(=O)OC)c2c1,-5%,10%,?,-1%,3%,-29%
COc1cc2c(cc1OC)C1=NC(=O)CN1C(SCc1ccccc1)=N2,-2%,-3%,9.2µM*,?,18µM*,1%
CCN(CC)CCCNC(=O)c1cc(-c2ccc(Cl)c(Cl)c2)on1,?,?,23µM*,?,21µM*,16µM*
O=C(NCCC1=CCCCC1)C1CCC(CNc2c(N3CCCC3)c(=O)c2=O)CC1 (stereo not drawn),4%,8%,-7%,-13%,-11%,2%
